Laboratory results as given in the supplement of paper PMC11732987, “Enantioselective OTUD7B fragment discovery through chemoproteomics screening and high-throughput optimisation” (Communications Chemistry, 2025).

Key:
Experiment in all cases: log2 ratio of Biotin-Ahx-Ub-VS probe labelling (fragment/DMSO); higher = less target engagement (more negative = stronger competition), active = hit call of the paper (q ≤ 0.05, log2 ratio ≤ -1)
Settings in all cases: compound concentration: 200 uM; treatment time: 3 h
[1] = molecular target: T1, USP42 (UniProt Q9H9J4)
T1 sequence (whole entry): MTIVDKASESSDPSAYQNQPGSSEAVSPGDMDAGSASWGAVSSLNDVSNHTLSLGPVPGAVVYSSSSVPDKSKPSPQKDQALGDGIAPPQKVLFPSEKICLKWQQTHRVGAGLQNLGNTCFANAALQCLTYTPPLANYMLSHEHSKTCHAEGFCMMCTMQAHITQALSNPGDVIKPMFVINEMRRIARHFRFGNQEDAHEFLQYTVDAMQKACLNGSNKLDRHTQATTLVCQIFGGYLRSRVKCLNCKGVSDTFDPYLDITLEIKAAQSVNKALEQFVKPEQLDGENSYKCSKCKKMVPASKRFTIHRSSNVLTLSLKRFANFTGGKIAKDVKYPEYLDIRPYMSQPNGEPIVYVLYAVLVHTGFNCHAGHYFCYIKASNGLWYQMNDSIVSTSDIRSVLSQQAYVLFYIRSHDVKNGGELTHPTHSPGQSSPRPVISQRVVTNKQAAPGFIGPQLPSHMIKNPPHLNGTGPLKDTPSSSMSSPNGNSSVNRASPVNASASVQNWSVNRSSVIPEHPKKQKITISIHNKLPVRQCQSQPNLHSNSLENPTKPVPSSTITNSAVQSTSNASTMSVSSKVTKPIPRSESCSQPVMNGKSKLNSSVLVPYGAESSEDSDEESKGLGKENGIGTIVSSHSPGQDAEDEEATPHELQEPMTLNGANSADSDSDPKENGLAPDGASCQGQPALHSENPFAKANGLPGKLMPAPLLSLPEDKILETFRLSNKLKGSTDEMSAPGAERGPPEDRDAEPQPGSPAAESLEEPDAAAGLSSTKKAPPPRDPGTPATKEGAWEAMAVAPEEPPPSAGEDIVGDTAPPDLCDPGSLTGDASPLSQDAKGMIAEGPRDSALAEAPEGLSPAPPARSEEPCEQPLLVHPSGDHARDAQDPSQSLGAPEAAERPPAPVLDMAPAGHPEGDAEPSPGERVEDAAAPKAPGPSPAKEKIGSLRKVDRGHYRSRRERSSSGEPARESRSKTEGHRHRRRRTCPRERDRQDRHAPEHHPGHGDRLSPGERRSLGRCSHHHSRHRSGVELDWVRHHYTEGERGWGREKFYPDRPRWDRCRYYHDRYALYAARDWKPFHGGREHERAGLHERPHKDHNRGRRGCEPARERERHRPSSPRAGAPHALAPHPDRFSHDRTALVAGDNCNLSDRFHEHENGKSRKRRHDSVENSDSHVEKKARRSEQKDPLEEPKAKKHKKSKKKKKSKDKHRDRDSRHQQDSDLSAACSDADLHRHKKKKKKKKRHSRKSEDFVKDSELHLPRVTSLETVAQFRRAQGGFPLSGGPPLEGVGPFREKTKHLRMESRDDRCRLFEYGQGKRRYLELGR
In short: (§1)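 Fragment (200 µM) or vehicle was incubated for 3 h with triplicate HEK293T lysate samples of 495 µg, which were then treated with Biotin-Ahx-Ub-VS at 0.5 µM final for 1 h. Labelled DUBs were enriched on NeutrAvidin, digested with LysC and trypsin, and analysed by diaPASEF LC-MS/MS. Values are average log2 fragment/vehicle ratios from an unpaired t-test on global-median-normalised Spectronaut label-free quantities, using proteins with ≥2 unique peptides.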

[2] = molecular target: USP46 (UniProt P62068)
Chain of USP46 (P62068 whole entry): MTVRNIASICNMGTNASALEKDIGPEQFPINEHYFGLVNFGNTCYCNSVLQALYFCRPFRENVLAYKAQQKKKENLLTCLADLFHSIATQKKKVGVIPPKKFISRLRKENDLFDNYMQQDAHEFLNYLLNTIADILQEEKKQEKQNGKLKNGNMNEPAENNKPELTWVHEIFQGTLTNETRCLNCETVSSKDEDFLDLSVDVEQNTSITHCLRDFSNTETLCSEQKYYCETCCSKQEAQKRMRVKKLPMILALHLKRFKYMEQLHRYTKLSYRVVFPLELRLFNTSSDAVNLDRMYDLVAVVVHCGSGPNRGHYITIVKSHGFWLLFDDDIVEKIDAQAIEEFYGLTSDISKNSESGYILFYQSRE
In short: as §1

[3] = molecular target: T2, USP47 (UniProt Q96K76)
T2 sequence (whole entry): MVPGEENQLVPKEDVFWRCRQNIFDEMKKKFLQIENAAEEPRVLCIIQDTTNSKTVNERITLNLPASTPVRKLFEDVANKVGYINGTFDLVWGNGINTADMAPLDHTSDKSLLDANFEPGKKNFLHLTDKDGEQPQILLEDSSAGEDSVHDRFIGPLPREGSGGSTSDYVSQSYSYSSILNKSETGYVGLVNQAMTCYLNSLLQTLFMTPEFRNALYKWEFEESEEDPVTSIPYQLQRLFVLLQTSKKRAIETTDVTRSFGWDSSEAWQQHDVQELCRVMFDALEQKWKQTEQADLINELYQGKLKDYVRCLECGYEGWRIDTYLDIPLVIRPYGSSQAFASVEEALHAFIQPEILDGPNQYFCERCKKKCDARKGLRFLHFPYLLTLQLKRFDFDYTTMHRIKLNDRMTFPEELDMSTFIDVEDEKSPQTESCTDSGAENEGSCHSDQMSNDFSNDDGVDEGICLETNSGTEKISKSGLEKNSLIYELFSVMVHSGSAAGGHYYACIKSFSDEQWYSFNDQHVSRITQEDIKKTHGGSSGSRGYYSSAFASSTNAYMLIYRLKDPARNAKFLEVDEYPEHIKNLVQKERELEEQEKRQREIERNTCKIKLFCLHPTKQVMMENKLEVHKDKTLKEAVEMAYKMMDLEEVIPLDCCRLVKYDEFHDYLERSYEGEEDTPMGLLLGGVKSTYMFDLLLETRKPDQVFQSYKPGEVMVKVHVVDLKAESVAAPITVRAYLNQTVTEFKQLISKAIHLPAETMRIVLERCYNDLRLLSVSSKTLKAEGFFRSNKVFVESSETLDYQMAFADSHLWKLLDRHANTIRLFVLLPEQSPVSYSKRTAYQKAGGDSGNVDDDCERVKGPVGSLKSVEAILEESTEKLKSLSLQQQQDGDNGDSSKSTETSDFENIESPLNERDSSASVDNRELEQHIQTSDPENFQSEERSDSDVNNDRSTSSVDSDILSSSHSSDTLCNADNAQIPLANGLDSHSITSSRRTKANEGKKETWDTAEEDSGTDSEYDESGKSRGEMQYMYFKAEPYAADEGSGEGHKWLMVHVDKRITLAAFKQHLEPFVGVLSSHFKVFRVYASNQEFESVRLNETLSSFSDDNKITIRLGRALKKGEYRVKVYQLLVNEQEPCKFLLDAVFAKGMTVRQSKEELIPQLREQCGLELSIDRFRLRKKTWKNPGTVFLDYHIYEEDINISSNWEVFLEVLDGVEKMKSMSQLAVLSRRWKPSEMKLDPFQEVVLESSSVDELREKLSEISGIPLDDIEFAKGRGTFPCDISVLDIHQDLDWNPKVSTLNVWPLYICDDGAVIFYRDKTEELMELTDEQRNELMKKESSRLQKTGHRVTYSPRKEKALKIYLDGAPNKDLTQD
In short: as §1

[4] = molecular target: T3, USP48 (UniProt Q86UV5)
T3 sequence (whole entry): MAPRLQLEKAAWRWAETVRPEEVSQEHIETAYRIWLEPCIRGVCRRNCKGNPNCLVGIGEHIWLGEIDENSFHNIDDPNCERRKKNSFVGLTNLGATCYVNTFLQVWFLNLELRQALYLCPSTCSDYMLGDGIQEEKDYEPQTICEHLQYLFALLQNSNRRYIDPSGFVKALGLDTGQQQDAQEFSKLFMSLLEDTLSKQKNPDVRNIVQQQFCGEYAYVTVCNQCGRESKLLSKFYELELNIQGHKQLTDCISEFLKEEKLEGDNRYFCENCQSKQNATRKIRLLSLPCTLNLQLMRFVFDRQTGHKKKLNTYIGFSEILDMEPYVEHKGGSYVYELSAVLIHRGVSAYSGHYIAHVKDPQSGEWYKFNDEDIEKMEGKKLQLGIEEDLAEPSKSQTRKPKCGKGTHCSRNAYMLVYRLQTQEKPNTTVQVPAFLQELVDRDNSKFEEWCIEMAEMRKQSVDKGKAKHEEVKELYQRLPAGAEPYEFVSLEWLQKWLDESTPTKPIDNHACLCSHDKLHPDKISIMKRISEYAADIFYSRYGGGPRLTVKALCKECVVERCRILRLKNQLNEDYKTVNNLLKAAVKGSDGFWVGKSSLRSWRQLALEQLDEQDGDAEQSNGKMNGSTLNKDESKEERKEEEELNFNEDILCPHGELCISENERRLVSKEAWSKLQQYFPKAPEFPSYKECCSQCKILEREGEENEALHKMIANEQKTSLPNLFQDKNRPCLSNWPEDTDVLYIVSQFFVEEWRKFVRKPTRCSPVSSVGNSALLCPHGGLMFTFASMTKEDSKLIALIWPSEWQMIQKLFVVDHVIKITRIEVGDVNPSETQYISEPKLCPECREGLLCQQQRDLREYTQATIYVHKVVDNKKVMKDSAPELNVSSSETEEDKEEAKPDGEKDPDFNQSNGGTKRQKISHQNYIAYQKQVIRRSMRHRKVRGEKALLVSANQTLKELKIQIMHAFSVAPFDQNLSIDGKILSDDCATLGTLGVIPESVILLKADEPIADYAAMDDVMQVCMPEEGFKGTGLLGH
In short: as §1

[5] = molecular target: T4, USP5 (UniProt P45974)
T4 sequence (whole entry): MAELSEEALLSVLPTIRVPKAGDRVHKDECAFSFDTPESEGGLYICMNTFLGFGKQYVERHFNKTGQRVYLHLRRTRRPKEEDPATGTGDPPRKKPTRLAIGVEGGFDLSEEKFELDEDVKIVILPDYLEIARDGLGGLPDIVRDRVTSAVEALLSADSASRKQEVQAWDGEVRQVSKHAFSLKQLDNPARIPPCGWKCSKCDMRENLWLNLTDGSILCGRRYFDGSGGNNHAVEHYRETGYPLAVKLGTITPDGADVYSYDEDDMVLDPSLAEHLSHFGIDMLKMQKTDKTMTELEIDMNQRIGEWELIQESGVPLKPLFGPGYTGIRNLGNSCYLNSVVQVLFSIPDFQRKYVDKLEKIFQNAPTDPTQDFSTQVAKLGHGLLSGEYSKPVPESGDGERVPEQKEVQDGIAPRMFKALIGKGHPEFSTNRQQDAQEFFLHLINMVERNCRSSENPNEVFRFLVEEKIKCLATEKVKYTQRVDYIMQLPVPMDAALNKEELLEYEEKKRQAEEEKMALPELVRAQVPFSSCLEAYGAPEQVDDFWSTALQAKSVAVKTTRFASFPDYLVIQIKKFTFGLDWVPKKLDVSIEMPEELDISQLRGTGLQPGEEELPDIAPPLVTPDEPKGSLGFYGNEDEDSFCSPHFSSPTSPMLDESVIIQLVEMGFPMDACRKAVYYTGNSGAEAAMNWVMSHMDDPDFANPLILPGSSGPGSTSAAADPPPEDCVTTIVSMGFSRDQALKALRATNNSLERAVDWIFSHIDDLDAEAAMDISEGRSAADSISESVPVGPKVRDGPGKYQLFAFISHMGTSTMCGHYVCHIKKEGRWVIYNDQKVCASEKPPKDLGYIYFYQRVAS
In short: as §1

[6] = molecular target: USP54 (UniProt Q70EL1)
Chain of USP54 (Q70EL1 whole entry): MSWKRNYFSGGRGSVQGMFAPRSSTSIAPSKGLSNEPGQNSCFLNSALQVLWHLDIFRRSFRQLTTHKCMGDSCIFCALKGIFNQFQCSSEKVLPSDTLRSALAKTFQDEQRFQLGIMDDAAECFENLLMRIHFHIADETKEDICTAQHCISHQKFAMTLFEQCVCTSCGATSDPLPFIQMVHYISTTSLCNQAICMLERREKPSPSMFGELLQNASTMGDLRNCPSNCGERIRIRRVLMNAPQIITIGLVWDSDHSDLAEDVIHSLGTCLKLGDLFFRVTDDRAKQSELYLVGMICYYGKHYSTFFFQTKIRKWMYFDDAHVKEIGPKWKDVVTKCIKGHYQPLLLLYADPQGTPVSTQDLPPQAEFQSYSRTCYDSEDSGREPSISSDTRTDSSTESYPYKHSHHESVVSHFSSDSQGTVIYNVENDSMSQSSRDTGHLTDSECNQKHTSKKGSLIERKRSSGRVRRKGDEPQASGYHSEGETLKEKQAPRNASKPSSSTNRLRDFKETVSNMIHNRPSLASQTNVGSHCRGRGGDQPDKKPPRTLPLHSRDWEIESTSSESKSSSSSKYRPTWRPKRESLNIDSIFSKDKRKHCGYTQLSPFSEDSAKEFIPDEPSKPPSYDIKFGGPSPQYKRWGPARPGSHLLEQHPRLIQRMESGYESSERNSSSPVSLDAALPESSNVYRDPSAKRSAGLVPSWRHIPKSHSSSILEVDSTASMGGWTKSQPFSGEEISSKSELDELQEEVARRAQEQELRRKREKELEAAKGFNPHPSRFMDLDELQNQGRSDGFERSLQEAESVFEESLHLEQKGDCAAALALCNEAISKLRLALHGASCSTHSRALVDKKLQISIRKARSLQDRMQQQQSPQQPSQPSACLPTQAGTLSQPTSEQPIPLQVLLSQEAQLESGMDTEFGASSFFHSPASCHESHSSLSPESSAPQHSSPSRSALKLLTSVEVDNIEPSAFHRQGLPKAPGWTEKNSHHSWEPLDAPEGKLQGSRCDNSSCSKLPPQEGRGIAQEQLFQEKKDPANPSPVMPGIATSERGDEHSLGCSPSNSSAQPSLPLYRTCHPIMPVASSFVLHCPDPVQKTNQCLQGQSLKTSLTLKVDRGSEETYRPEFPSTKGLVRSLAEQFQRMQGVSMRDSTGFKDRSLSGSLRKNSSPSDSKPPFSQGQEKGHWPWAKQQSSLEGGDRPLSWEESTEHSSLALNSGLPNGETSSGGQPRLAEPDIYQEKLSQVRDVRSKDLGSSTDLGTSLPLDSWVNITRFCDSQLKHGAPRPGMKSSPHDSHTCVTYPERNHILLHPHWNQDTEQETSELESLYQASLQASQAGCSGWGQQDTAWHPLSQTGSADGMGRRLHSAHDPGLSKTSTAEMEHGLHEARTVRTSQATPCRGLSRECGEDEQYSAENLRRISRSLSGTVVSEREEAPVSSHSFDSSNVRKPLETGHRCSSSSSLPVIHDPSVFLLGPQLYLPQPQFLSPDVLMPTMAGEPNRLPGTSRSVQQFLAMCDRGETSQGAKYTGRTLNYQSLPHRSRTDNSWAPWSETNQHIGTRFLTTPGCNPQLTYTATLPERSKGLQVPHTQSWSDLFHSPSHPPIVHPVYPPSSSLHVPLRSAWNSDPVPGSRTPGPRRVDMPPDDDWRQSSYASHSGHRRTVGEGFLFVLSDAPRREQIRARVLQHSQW
In short: as §1

[7] = molecular target: USP7 (UniProt Q93009)
Chain of USP7 (Q93009 whole entry, looked up): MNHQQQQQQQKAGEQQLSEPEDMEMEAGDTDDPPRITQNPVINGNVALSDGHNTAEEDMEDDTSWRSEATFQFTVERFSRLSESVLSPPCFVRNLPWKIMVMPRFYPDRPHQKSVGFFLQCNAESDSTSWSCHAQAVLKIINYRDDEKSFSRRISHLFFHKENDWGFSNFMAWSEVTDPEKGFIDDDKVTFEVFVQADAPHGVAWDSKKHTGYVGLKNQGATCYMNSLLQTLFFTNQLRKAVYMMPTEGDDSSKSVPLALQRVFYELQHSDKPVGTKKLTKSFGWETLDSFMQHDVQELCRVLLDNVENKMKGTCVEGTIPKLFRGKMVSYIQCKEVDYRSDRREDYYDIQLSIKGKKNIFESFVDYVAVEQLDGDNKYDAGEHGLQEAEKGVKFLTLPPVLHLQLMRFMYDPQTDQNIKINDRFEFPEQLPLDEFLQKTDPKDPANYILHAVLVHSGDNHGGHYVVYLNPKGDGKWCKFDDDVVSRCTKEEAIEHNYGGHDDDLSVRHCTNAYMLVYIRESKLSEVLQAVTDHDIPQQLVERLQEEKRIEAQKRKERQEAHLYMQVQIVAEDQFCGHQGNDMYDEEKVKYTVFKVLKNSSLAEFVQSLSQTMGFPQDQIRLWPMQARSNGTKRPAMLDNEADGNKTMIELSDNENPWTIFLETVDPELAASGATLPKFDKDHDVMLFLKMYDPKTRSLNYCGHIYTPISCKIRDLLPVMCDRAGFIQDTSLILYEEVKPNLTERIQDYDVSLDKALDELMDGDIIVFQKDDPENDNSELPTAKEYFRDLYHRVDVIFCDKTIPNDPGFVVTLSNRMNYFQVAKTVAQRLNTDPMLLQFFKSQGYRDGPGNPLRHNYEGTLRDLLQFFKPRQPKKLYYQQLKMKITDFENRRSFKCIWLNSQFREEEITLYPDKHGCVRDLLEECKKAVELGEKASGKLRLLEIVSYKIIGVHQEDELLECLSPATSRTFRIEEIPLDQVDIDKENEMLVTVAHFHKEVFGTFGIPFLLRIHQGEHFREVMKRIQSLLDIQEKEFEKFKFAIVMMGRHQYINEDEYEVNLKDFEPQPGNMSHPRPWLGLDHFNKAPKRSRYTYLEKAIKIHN
In short: as §1

[8] = molecular target: T5, USP8 (UniProt P40818)
T5 sequence (whole entry): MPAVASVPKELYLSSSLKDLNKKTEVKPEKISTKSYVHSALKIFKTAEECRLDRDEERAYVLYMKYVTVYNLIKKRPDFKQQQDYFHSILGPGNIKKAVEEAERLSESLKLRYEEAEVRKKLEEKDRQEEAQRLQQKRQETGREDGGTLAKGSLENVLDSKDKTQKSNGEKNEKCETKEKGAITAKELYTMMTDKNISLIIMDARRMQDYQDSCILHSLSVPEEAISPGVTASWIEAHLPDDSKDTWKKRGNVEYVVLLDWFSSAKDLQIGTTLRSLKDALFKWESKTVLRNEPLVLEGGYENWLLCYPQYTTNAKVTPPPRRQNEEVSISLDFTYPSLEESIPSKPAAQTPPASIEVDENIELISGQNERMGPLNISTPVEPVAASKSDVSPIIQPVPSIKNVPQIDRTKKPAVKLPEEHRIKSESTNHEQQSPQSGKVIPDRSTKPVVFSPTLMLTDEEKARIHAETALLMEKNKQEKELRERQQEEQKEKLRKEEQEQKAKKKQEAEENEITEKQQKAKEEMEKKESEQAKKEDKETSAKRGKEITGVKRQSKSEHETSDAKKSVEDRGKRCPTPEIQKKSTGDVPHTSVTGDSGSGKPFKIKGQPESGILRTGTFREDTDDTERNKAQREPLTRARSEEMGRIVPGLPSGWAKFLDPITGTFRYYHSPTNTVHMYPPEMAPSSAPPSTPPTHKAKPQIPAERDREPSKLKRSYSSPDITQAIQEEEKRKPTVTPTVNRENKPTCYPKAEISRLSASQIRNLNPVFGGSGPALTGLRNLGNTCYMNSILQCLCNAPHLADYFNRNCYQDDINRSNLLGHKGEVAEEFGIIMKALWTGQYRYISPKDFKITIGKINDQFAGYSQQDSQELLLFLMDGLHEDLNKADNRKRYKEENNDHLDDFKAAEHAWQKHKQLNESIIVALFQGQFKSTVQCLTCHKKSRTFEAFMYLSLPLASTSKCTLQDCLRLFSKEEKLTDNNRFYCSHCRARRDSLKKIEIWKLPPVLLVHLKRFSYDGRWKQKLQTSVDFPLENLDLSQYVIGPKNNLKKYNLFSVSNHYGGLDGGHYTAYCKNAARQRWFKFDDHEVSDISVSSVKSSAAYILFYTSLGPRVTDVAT
In short: as §1

Measured: log2 ratio of Biotin-Ahx-Ub-VS probe labelling

O=C(CCl)N1CCOC(CCc2ccccc2)C1 (stereo not drawn)
inactive: [1] 0.335 | [2] -0.509 | [3] -1.03 | [4] -0.472 | [5] -0.132 | [6] 0.433 | [7] -0.763 | [8] -0.555
